Laboratory results as given in PubChem BioAssay (Tox21).
Results filed as inconclusive are left out. The source made the active and inactive calls. Unless noted, the call rests on the fitted dose curve; in most records, active means well fitted curve in the direction sought with a large enough effect in the repeat runs; inconclusive means weak or mixed curves; inactive means no such curve, though single readings can be large; an effect the other way counts as inactive or inconclusive.

Legend:
[1] = qHTS assay to identify small molecule antagonists of the estrogen related receptor signaling pathway with the pleiotropic PPARgamma coactivator (PGC) from Tox21 10K library - cell viability counter screen (AID 1224840; active means well fitted cell-killing curve with a large enough effect in the repeat runs, not every such curve was filed as active; further: nearly all actives have a fitted effect of over 40% in size)
Outline: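 PGC/ERR cells, 2,000/well; 6 h pre-incubation 37 C/5% CO2; cpd in DMSO via pin tool; 17.5 h 37 C; CellTiter-Fluor, 30 min; fluorescence.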

[2] = target: Thyrotropin receptor (Homo sapiens) (UniProt P16473); test: qHTS assay to identify small molecule agonists of the thyroid stimulating hormone receptor (TSHR) signaling pathway (AID 1224843; calls by dose curve; further: nearly all actives have a fitted effect of over 45% in size)
Sequence of Thyrotropin receptor (Homo sapiens) (P16473 whole entry, looked up): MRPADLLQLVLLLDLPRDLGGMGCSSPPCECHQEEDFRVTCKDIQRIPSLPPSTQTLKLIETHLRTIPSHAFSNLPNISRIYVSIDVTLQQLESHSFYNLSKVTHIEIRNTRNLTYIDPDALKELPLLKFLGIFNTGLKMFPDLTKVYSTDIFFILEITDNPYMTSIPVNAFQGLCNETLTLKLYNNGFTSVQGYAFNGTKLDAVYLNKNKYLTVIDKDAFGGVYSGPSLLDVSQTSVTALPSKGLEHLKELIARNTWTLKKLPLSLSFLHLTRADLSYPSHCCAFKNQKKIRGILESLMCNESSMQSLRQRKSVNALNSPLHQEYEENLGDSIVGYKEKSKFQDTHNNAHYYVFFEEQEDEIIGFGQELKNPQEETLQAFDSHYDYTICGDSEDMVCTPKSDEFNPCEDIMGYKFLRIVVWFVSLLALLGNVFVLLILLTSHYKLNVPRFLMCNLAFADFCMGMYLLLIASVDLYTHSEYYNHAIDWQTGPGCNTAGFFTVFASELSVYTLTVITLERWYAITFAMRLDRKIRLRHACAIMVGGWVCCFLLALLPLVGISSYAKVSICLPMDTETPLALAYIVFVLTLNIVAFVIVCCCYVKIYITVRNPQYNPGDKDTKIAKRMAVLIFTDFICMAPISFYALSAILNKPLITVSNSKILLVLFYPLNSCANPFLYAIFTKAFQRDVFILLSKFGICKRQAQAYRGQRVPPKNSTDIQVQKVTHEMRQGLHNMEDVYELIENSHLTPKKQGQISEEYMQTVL
Outline: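 Cell line HEK293 with TSHR; density 800/well. Exposure 30 min RT. Readout HTRF cAMP (cAMP-d2/anti-cAMP-cryptate), 1 h RT before reading.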

[3] = qHTS assay to identify small molecule agonists of the hypoxia (HIF-1) signaling pathway - cell viability counter screen (AID 1224844; calls by dose curve; further: nearly all actives have a fitted effect of over 50% in size)
Outline: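 ME-180 HRE-bla cells, 2,000/well, 0.5% dialyzed FBS; 5 hr settle, 17 hr compound at 37C/5% CO2; CCF4-AM reporter read first, then CellTiter-Glo luminescence after 30 min RT.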

[4] = qHTS assay to identify small molecule agonists of H2AX (AID 1224845; active means well fitted activation curve with a large enough effect in the signal ratio in the repeat runs, not every such curve was filed as active; the % refers to the signal ratio)
Outline: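 Wild-type CHO-K1 cells plated overnight, then exposed 3 hr at 37C to compounds at 15 concentrations (0.76% DMSO). Lysed, then HTRF anti-pH2AX(S139)-cryptate/anti-H2AX-d2 detection after 24 hr at room temperature; emissions 665 and 620 nm.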

[5] = qHTS assay to identify small molecule agonists of the hypoxia (HIF-1) signaling pathway (AID 1224846; active means well fitted activation curve with a large enough effect in the signal ratio in the repeat runs, not every such curve was filed as active; the % refers to the signal ratio)
Outline: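 Cell line: CellSensor HRE-bla ME-180; 2,000 cells/well; 0.5% dialyzed FBS; 5 h preincubation; DMSO compound pin transfer; 17 h, 37C, 5% CO2; CCF4-AM added; bla FRET signal scored for activation.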

[6] = qHTS assay to identify small molecule agonists of H2AX - cell viability counter screen (AID 1224847; calls by dose curve; further: top concentration of the series differs between compounds; nearly all actives have a fitted effect of over 30% in size)
Outline: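 Cells plated first: CHO-K1, 1000 per well in 10% FBS medium, incubated overnight at 37C. Then 15-point compound titration added (final DMSO 0.76%) for 3 hr. Finally CellTiter-Glo added and luminescence read.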

[7] = qHTS RealTime-Glo MT Cell Viability Assay in HepG2 cells - 24 hour (AID 1224867); further: nearly all actives have a fitted effect of over 50% in size
Outline: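 Viability was tracked continuously by NanoLuc luminescence from prosubstrate reduced by living HepG2 cells, at successive time points over 40 h of compound exposure. Cells with reagent were preincubated 5 h at 37 °C before compound addition.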

[8] = qHTS RealTime-Glo MT Cell Viability Assay in HEK293 cells - 32 hour (AID 1224868); further: top concentration of the series differs between compounds; nearly all actives have a fitted effect of over 50% in size
Outline: (§1)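 Viability tracked continuously by luminescence as live cells reduce a prosubstrate for NanoLuc; HEK293 cells preincubated 5 h, compound-treated at 37 C, and read at 0, 8, 16, 24, 32 and 40 h.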

[9] = A CellTox Green Cytotoxicity Assay to monitor cytotoxicity in HEK293 cells - 0 hour (AID 1224869); further: nearly all actives have a fitted effect of over 50% in size
Outline: (§2)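 Nonlytic real-time cytotoxicity: HEK293 + CellTox Green reagent plated, 5 h preincubation, pintool compound addition (23 nL in DMSO), 37 C for 40 h, fluorescence measured at successive time points.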

[10] = qHTS RealTime-Glo MT Cell Viability Assay in HepG2 cells - 40 hour (AID 1224870); further: nearly all actives have a fitted effect of over 50% in size
Outline: (§3)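 HepG2 cells mixed with RealTime-Glo MT reagents (NanoLuc plus cell-permeant prosubstrate) were seeded at 600 cells/well, incubated 5 h at 37 C/5% CO2, then pinned with compounds in DMSO; nonlytic luminescence tracked viability during 40 h treatment.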

[11] = A CellTox Green Cytotoxicity Assay to monitor cytotoxicity in HEK293 cells - 40 hour (AID 1224871); further: nearly all actives have a fitted effect of over 45% in size
Outline: as §2

[12] = qHTS RealTime-Glo MT Cell Viability Assay in HEK293 cells - 16 hour (AID 1224872)
Outline: as §1

[13] = qHTS RealTime-Glo MT Cell Viability Assay in HepG2 cells - 8 hour (AID 1224873); further: nearly all actives have a fitted effect of over 55% in size
Outline: as §3

[14] = qHTS RealTime-Glo MT Cell Viability Assay in HEK293 cells - 40 hour (AID 1224874); details: RealTime-Glo luminescence; max response: stronger effect = lower value; further: nearly all actives have a fitted effect of over 50% in size
Outline: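 Cells were seeded together with NanoLuc luciferase and a prosubstrate that viable cells reduce to a luciferase substrate. After a 5 h incubation at 37 C/5% CO2, compounds were added and luminescence was measured repeatedly during 40 h of treatment.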

[15] = A CellTox Green Cytotoxicity Assay to monitor cytotoxicity in HEK293 cells - 24 hour (AID 1224875); further: series mostly up to about 77 µM; nearly all actives have a fitted effect of over 45% in size
Outline: as §2

[16] = qHTS assay to identify small molecule agonists of the estrogen related receptor signaling pathway with the pleiotropic PPARgamma coactivator (PGC) from Tox21 10K library (AID 1224842); further: nearly all actives have a fitted effect of over 15% in size
Outline: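 PGC/ERR reporter cells (NTP line) were seeded 2,000 per well, rested 6 h at 37 C/5% CO2, then pin-dosed with compounds in DMSO for 18 h at 37 C; luciferase read by One-Glo luminescence after 30 min at room temperature.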

[17] = qHTS assay to identify small molecule antagonists of the estrogen related receptor (ERR) signaling pathway from Tox21 library (AID 1224848); further: nearly all actives have a fitted effect of over 50% in size
Outline: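 Screening used an ERR reporter line supplied by NTP, exposed for 18 h at 37 C to library compounds delivered in DMSO. Signal was luciferase luminescence developed with ONE-Glo at room temperature for 30 min.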

[18] = qHTS assay to identify small molecule agonists of the estrogen related receptor (ERR) signaling pathway from Tox21 library (AID 1224849; calls by dose curve; further: nearly all actives have a fitted effect of over 15% in size)
Outline: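 ERR cells, 6 h pre-incubation 37 C/5% CO2; cpd in DMSO pinned; 18 h 37 C; ONE-Glo added, 30 min RT; luminescence read. Agonist mode, qHTS.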
On the % scale 0 is the no-effect control and ±100 the full control effect.

O=C(O)c1c(Cl)ccc(Cl)c1Cl
inactive: outcome [1] | outcome [2] | outcome [3] | outcome [4] | outcome [5] | Potency [6] | outcome [7] | Potency [8] | Potency [9] | outcome [10] | Potency [11] | Potency [12] | outcome [13] | max response [14] 5.49% | Potency [15]

CCCCC(=O)N(C)C
inactive: outcome [1] | outcome [2] | outcome [3] | outcome [4] | outcome [5] | outcome [7] | Potency [8] | Potency [9] | outcome [10] | Potency [11] | Potency [12] | outcome [13] | max response [14] 1.13% | Potency [15]

CC(C)(C)NCCO
inactive: outcome [1] | outcome [16] | outcome [4] | outcome [5] | Potency [6] | Potency [17] | outcome [18] | outcome [7] | Potency [8] | Potency [9] | outcome [10] | Potency [11] | Potency [12] | outcome [13] | max response [14] 6.71% | Potency [15]

Cc1c(C(C)C)c(=O)n(-c2ccccc2)n1C
inactive: outcome [1] | outcome [16] | outcome [3] | outcome [5] | Potency [17] | outcome [18] | outcome [7] | Potency [8] | Potency [9] | outcome [10] | Potency [11] | Potency [12] | outcome [13] | max response [14] 3.94% | Potency [15]

CCCCCC1Nc2cc(C(F)(F)F)c(S(N)(=O)=O)cc2S(=O)(=O)N1 (stereo not given)
inactive: outcome [1] | outcome [2] | outcome [3] | outcome [4] | outcome [5] | Potency [6] | outcome [7] | Potency [8] | Potency [9] | outcome [10] | Potency [11] | Potency [12] | outcome [13] | max response [14] -1.2% | Potency [15]

O=c1[nH]c(=O)c2[nH]c(=O)[nH]c2[nH]1
inactive: viability change, negative = cytotoxic [1] -2.62% [at 8.39 µM] | activation [2] 0.91% [at 8.39 µM] | activity change, negative = cytotoxicity [3] 3.89% [at 6.97 µM] | activation (H2AX phosphorylation) [4] 0.259% [at 14 µM] | activation [5] 0.359% [at 7.01 µM] | activity change, negative = cytotoxicity [6] -1.7% [at 14 µM] | activity change, negative = cytotoxicity [7] 1.41% [at 6.97 µM] | activity change, negative = cytotoxic [8] 9.11% [at 6.97 µM] | cytotoxicity [9] -14.8% [at 6.97 µM] | activity change, negative = cytotoxic [10] 0.76% [at 6.97 µM] | cytotoxicity increase [11] -13.3% [at 6.97 µM] | activity change, negative = cytotoxicity [12] 9.21% [at 6.97 µM] | viability change, negative = cytotoxic [13] 1.36% [at 6.97 µM] | max response [14] 10.6% | activity change [15] -9.62% [at 6.97 µM, stronger effect = higher value]

Cc1ccc(S(=O)(=O)NC(=O)NC2CCCCCCC2)cc1
inactive: outcome [1] | outcome [2] | outcome [3] | outcome [4] | outcome [5] | outcome [7] | Potency [8] | Potency [9] | outcome [10] | Potency [11] | Potency [12] | outcome [13] | max response [14] 0.902% | Potency [15]

CCC(O)C(C)(C)C (stereo not given)
inactive: outcome [1] | outcome [2] | outcome [3] | outcome [4] | outcome [5] | Potency [6] | outcome [7] | Potency [8] | Potency [9] | outcome [10] | Potency [12] | outcome [13] | max response [14] 2.07%

O=C(c1ccc2c(c1)C(=O)OC2=O)c1ccc2c(c1)C(=O)OC2=O
inactive: outcome [1] | outcome [2] | outcome [3] | outcome [4] | outcome [5] | Potency [6] | outcome [7] | Potency [8] | Potency [9] | outcome [10] | Potency [11] | Potency [12] | outcome [13] | max response [14] -1.77% | Potency [15]

NS(=O)(=O)c1ccccc1OC(F)(F)F
inactive: outcome [1] | outcome [16] | outcome [3] | outcome [4] | outcome [5] | Potency [6] | Potency [17] | outcome [18] | outcome [7] | Potency [8] | Potency [9] | outcome [10] | Potency [11] | Potency [12] | outcome [13] | max response [14] 6.21% | Potency [15]

NS(=O)(=O)c1ccc(Cl)c(S(N)(=O)=O)c1
inactive: outcome [1] | outcome [2] | outcome [3] | outcome [4] | outcome [5] | Potency [6] | outcome [7] | Potency [8] | Potency [9] | outcome [10] | Potency [11] | Potency [12] | outcome [13] | max response [14] 13.4% | Potency [15]

CCCCCCCCCCCCCC(=O)OC
inactive: outcome [1] | outcome [2] | outcome [3] | outcome [4] | outcome [5] | outcome [7] | Potency [8] | Potency [9] | outcome [10] | Potency [11] | Potency [12] | outcome [13] | max response [14] 12.2% | Potency [15]

CCOC(=O)C(C)(C)C
inactive: outcome [1] | outcome [2] | outcome [3] | outcome [4] | outcome [5] | Potency [6] | outcome [7] | Potency [8] | Potency [9] | outcome [10] | Potency [11] | Potency [12] | outcome [13] | max response [14] -0.816% | Potency [15]

CNC(=O)NC
inactive: outcome [1] | outcome [2] | outcome [3] | outcome [4] | outcome [5] | Potency [6] | outcome [7] | Potency [8] | Potency [9] | outcome [10] | Potency [11] | Potency [12] | outcome [13] | max response [14] 1.12% | Potency [15]

CCN(CC)C(=O)C1CN2CCc3cc(OC)c(OC)cc3C2CC1OC(C)=O (stereo not given)
inactive: outcome [1] | outcome [2] | outcome [3] | outcome [4] | outcome [5] | Potency [6] | outcome [7] | Potency [8] | Potency [9] | Potency [11] | Potency [12] | outcome [13] | max response [14] -4.78% | Potency [15]

CCCCC[Si](OCC)(OCC)OCC
inactive: outcome [1] | outcome [2] | outcome [3] | outcome [4] | outcome [5] | outcome [7] | Potency [8] | Potency [9] | outcome [10] | Potency [11] | Potency [12] | outcome [13] | max response [14] -19.8% | Potency [15]

CN[C@@H]1[C@H](O)[C@H](NC)[C@H]2O[C@@]3(O)C(=O)C[C@@H](C)O[C@H]3O[C@@H]2[C@H]1O
inactive: outcome [1] | outcome [2] | outcome [3] | outcome [4] | outcome [5] | Potency [6] | outcome [7] | Potency [8] | Potency [9] | Potency [11] | Potency [12] | outcome [13] | max response [14] -13.7% | Potency [15]
